In PubChem BioAssay (NCI):
This is part of a sample that, as a whole, favours compounds with a hit. Of some 83,000 tested, about 20% had one in any assay.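 Single-concentration screen, 48 h exposure, 96-well plates. Endpoint: percent growth. Below 10 = active.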 A number with no mark means an inactive call. Calls of active or inactive are those of the source.

What was measured:
Assay in all cases: NCI-60 one-dose screen, 48 h (100 = growth as untreated, 0 = no growth, -100 = all killed)
Conditions in all cases: 10 µM unless noted
[1] = system: NCI-H23 lung
[2] = system: NCI-H226 lung
[3] = system: NCI-H322M lung
[4] = system: HOP-62 NSCLC
[5] = system: NCI-H460 lung
[6] = system: HOP-92 NSCLC
[7] = system: NCI-H522 lung
[8] = system: A549/ATCC NSCLC
[9] = system: 786-0 renal
[10] = system: COLO 205 colon

Row | Compound | growth [1] | growth [2] | growth [3] | growth [4] | growth [5] | growth [6] | growth [7] | growth [8] | growth [9] | growth [10]
1 | CCOC(=O)NNc1cccc(Cl)c1 | 93.8% | 84.7% | 104% | 103% | 103% | 87.5% | 96.6% | 107% | 112% | 123%
2 | SCc1ccc(CS)cc1 | 106% | 109% | 98.2% | 102% | 108% | 77.2% | 108% | 110% | 98.1% | 116%
3 | COc1ccc(-c2nc3ccc(Cc4ccc5nc(-c6ccc(OC)cc6)[nH]c5c4)cc3[nH]2)cc1 | -17.9% (active) | 90.6% | 97.7% | 49.1% | 69.1% | 77.9% | -13.4% (active) | 48.5% | 89.5% | 5.61% (active)
4 | CC(=O)N1N=C(c2ccc(C)cc2)CC1c1cn(-c2ccccc2)nc1-c1cccc(Nc2ccnc3cc(Cl)ccc23)c1 (stereo not given) | 79.1% | 111% | 56.9% | -19.7% (active) | 15.8% | 78.7% | 36% | 68.4% | 52.3% | 93.8%
5 | CCN(CC)CCC(CNc1ccnc2cc(Cl)ccc12)c1ccc(O)cc1 (stereo not given) | 91.3% | 102% | 72.7% | 87.4% | 54.2% | 53.3% | 97.9% | 97.8% | 92.3% | 71.5%
6 | COC1=CC(c2ccc[nH]2)=N/C1=C\c1[nH]c(C)c(C(=O)CCCCCCCCC(=O)O[C@H]2CC[C@H]3C4CCc5cc(O)ccc5C4CC[C@]23C)c1C (stereo not given in full) | 40.3% | 24.9% | 51.5% | 50.7% | 14.9% | -14.6% (active) | 15% | 4.12% (active) | 19.9% | 18.5%
7 | COc1ccc2c(c1)CCCC21C(=O)Nc2ccccc21 (stereo not given) | 101% | 102% | 91.6% | 96.5% | 115% | 99.3% | 83.2% | 95.2% | 99.3% | 108%
8 | O=C(O)c1cn(-c2ccccc2)nc1-c1ccc(O)cc1 | 93.9% | 107% | 100% | 92.7% | 94.7% | 85.5% | 78.6% | 92.4% | 97.4% | 109%
9 | CCCCOc1ncnc2nc[nH]c12 | 100% | 94.2% | 101% | 96.1% | 113% | 101% | 100% | 99.3% | 97.1% | 110%
10 | O=C(Nc1ccc2[nH]c3ccccc3c2c1)c1ccccc1Cl | 67.7% | 81.1% | 56.4% | 45.1% | 22.5% | 76.1% | 15.7% | 40.5% | 62.1% | 14%
11 | CC(=O)c1ccc(Nc2nc(Cl)nc(Oc3c(Cl)cccc3Cl)n2)cc1 | 92.3% | 74.9% | 104% | 101% | 79.9% | 81.2% | 64.4% | 83.8% | 100% | 99.7%
12 | CCCCN(CCCC)CCC(O)c1cc2ccc(C(F)(F)F)cc2c2cc(C(F)(F)F)ccc12 (stereo not given) | 43.1% | 83.1% | 61.3% | 79.1% | 5.31% (active) | -4.55% (active) | 3.17% (active) | 64.8% | 42.4% | 33.3%
13 | CC(=O)Nc1ccc(Cl)cc1Cl | 111% | 95.5% | 114% | 110% | 114% | 107% | 89.4% | 95.3% | 106% | 130%
14 | O=C(/C=C/c1cccc([N+](=O)[O-])c1)c1ccc(Nc2nc(N3CCCCC3)nc(N3CCCCC3)n2)cc1 | 98.7% | 74.2% | 103% | 105% | 96% | 102% | 87.2% | 85.7% | 93.9% | 108%
15 | COc1cc(-c2csc(NC(=O)Nc3cccc(C(F)(F)F)c3)n2)cc(OC)c1OC | 27.8% | 55.6% | 68.3% | 63.6% | 53.8% | 47.8% | 40.7% | 34.2% | 64.2% | 75.4%
16 | Cc1ccc(-c2cnc3sc4ccc(Cl)cc4n23)cc1 | 89.7% | 74.6% | 93.4% | 80.3% | 104% | 85.6% | 78.1% | 112% | 109% | 96.8%
17 | O=c1cc(N2CCOCC2)oc2c(-c3ccc4c(c3)OCCO4)csc12 | 31.9% | 11.6% | 19.8% | 15.5% | 22% | 11.9% | 28.8% | 12.9% | 9.88% (active) | 5.88% (active)
18 | Cc1ccccc1CNc1ncnc2[nH]ncc12 | 109% | 91.9% | 114% | 99.3% | 104% | 64.3% | 47.7% | 91% | 97.3% | 92.2%
19 | COc1ccc(Sc2[nH]c(C=O)c3ccccc23)cc1 | 73.3% | 72.5% | 46.8% | 71% | 6.72% (active) | 53.8% | 75.2% | 34.5% | 70.1% | -0.0496% (active)
20 | CCCCCNCCCCCNc1cc(OC)cc2cccnc12 | 90.7% | 94% | 89.4% | 79.1% | 95.9% | 9.38% (active) | 89.6% | 96.1% | 83.1% | 63.6%
21 | N#Cc1c(N)n(C2OC(CO)C(O)C2O)c2ncnc(N)c12 (stereo not given) | -8.8% (active) | 12.1% | -27.6% (active) | -12.7% (active) | 0.304% (active) | -21.3% (active) | -56.1% (active) | 1.3% (active) | -7.63% (active) | -32.8% (active)
22 | NC(N)=N/N=C\c1cccc(OCc2ccccc2)c1 | 79.5% | 86.2% | 91.7% | 79.6% | 95.3% | 40.9% | 61.8% | 87.9% | 79.6% | -70.9% (active)
23 | CN(C)c1ccc(/C=N/Nc2nnc3n2N=C(c2ccc(Cl)cc2)CS3)cc1 | 102% | 85% | 102% | 104% | 93.4% | 94.5% | 87.5% | 81.3% | 88.1% | 105%
24 | O=C(OCc1ccc2c(Br)cc(Br)c(O)c2n1)c1cc2ccccc2[nH]1 | -27.4% (active) | -66.5% (active) | 51.6% | 13.7% | -38.7% (active) | -66.4% (active) | -74.2% (active) | 14.5% | -78.2% (active) | -74% (active)
25 | Cc1ccc2oc(=O)cc(-c3nc4ccc([N+](=O)[O-])cc4[nH]3)c2c1 | 43.9% | 66.6% | 80.5% | 72% | 47.1% | 52.7% | 36% | 35.2% | 40.6% | 67.8%
26 | CCn1c(CN2CCN(Cc3ccccc3)CC2)nc2cc(NC(=O)c3cccs3)ccc21 | -39% (active) | -35.5% (active) | -69% (active) | -81.6% (active) | -69.9% (active) | -72.3% (active) | -64.4% (active) | -72.9% (active) | -67.8% (active) | -91.3% (active)
